Experimental findings from PubChem BioAssay are described below.

Experiment [1] deals with Cell division control protein 42 homolog (Homo sapiens) (UniProt P60953). Put plainly: inhibition of fluorescent GTP binding to constitutively active Cdc42 – biochemical, multiplex bead flow cytometry, Bodipy-FL-GTP, dose response (AID 1333;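 active = fitted half-maximal concentration within the tested dose range, moderate curve steepness, a statistically real signal drop, and little compound fluorescence or tag-binding interference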). In general terms: In flow cytometry, cells or beads pass a laser one at a time.
Experiment [2] has the same target. Briefly: inhibition of fluorescent GTP binding to wildtype Cdc42 – biochemical, multiplex bead flow cytometry, Bodipy-FL-GTP, dose response (AID 1334;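 active = fitted half-maximal concentration within the tested range, moderate curve steepness, significant signal drop, and little compound fluorescence or bead-linkage interference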). The conditions noted are these: bead-based flow cytometry, Bodipy-FL-GTP binding to GST-Cdc42; at 100 µM (top of the series) unless noted.
In experiment [3] the target is GTPase HRas (Homo sapiens) (UniProt P01112). Put plainly: Ras wt fluorescent GTP loading blockade – biochemical, wildtype, multiplex bead flow cytometry, dose response (AID 1335;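 active = fitted half-maximal concentration within 10 nM to 100 µM, steepness 0.5 to 2, significant signal drop, low assay interference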). The conditions noted are these: bead-based flow cytometry, Bodipy-GTP binding to GST-Ras; at 100 µM (top of the series) unless noted.
In experiment [4] the test system is Ras-related protein Rab-7a (dog), GTP binding. Put plainly: blockers of fluorescent GTP binding to Rab7 – biochemical, wildtype, multiplex bead flow cytometry, dose response (AID 1336; call rule not given here).
Experiment [5] has as its target Ras-related C3 botulinum toxin substrate 1 (Homo sapiens) (UniProt P63000). Put plainly: inhibition of wildtype Rac1 nucleotide loading – biochemical, multiplex bead flow cytometry, dose response (AID 1340). The note with it: GST-Rac1 beads, Bodipy-FL-GTP binding; at 100 µM (top of the series) unless noted.
Experiment [6] has as its target GTPase HRas (Homo sapiens) (UniProt P01112). Put plainly: blockade of GTP loading onto mutant Ras – biochemical, activated mutant, multiplex bead flow cytometry, dose response (AID 1341;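 active = dose-response curve with midpoint inside the tested range, moderate steepness, significant amplitude and little compound fluorescence or bead-attachment interference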;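 also: GST-tagged constitutively activated Ras mutant immobilized on beads and multiplexed with other GTPases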).

For part of these data: Entries with a potency or affinity are not part of this list. Active and inactive are the calls of the source.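 The calls were made as follows, unless noted: active = dose curve with midpoint inside tested range, moderate steepness, plateau gap beyond fit error, low compound glow and bead-link interference; inactive = the rest.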

Chain of Cell division control protein 42 homolog (Homo sapiens) (P60953 whole entry, looked up): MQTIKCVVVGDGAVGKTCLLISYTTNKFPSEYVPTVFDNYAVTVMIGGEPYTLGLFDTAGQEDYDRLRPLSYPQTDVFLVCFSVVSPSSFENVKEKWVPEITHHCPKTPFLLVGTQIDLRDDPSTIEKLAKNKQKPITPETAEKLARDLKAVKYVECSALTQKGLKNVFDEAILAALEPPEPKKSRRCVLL
Chain of GTPase HRas (Homo sapiens) (P01112 whole entry, looked up): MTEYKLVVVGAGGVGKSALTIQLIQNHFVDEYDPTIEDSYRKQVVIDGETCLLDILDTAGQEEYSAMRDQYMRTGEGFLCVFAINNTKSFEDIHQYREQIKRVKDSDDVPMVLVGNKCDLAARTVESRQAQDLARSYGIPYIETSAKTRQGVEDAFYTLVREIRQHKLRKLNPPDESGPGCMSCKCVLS

Regarding `CCCc1cc(N2CCN(C(=O)c3ccco3)CC2)n2c(nc3ccccc32)c1C#N`, the result in experiment [1], in experiment [4] and in experiment [6] was inactive. Moreover, in experiment [2], the fluorescence, percent of control (lower = inhibition) was 34.7%. This compound also came in with a GTP binding, percent of control in experiment [3] of 79%. The compound further yielded a GTP binding signal, raw median fluorescence (lower = inhibition) (MCF (arbitrary fluorescence units)) in experiment [5] of 240.

For the compound `Cc1n[nH]c(=S)c2nn(-c3ccccc3F)c(C)c12`, the call in experiment [1], in experiment [4] and in experiment [6] was inactive. For the same compound, the fluorescence, percent of control (lower = inhibition) in experiment [2] was 48.5%. The same compound registered a GTP binding, percent of control in experiment [3] of 62.5%. This compound also returned a GTP binding signal, raw median fluorescence (lower = inhibition) (MCF (arbitrary fluorescence units)) in experiment [5] of 179.

For the compound `O=C(O)c1cc2ccccc2nc1OCc1ccccc1`, the call in experiment [1], in experiment [4] and in experiment [6] was inactive. Besides, in experiment [2], the fluorescence, percent of control (lower = inhibition) is 49.1%. Further, the GTP binding, percent of control in experiment [3] amounted to 200%. In experiment [5], this compound displayed a GTP binding signal, raw median fluorescence (lower = inhibition) (MCF (arbitrary fluorescence units)) of 46.4.

For the compound `COc1cc(N2CCCC2)c(OC)cc1/C=C(/C#N)c1cccc(Br)c1`, the compound was called inactive in experiment [1], in experiment [4] and in experiment [6]. In experiment [2], the fluorescence, percent of control (lower = inhibition) came to 103%. Further, the GTP binding, percent of control in experiment [3] was found to be 110%. In addition, the GTP binding signal, raw median fluorescence (lower = inhibition) (MCF (arbitrary fluorescence units)) in experiment [5] worked out at 228.

On to `CC(C)c1nc2oc3c(=O)[nH]cnc3c2c2c1CCC2`, for which the compound was classed as inactive in experiment [1], in experiment [4] and in experiment [6]. In addition, the fluorescence, percent of control (lower = inhibition) in experiment [2] is 80%. Further, the GTP binding, percent of control in experiment [3] came to 108%. For the same compound, the GTP binding signal, raw median fluorescence (lower = inhibition) (MCF (arbitrary fluorescence units)) in experiment [5] was 138.

Turning to `COc1cc(/C=N/Nc2nncn2/N=C/c2ccc(O)c(OC)c2)ccc1O`, the result in experiment [1], in experiment [4] and in experiment [6] was inactive. The fluorescence, percent of control (lower = inhibition) in experiment [2] was 30.7%. For the same compound, the GTP binding, percent of control in experiment [3] was found to be 68.3%. Besides, the GTP binding signal, raw median fluorescence (lower = inhibition) (MCF (arbitrary fluorescence units)) in experiment [5] is 147.

As to `O=C(c1cccnc1SCCc1ccccc1)N1CCOCC1`, the call in experiment [1], in experiment [4] and in experiment [6] was inactive. For the same compound, the fluorescence, percent of control (lower = inhibition) in experiment [2] came out at 77.3%. The compound further displayed a GTP binding, percent of control in experiment [3] of 101%. This compound also yielded a GTP binding signal, raw median fluorescence (lower = inhibition) (MCF (arbitrary fluorescence units)) in experiment [5] of 64.8.

As to `COc1ccc(Cn2c(O)c(/C=N/NC(=O)c3cccnc3)c3ccccc3c2=O)cc1`, the compound was classed as inactive in experiment [1], in experiment [4] and in experiment [6]. In addition, in experiment [2], the fluorescence, percent of control (lower = inhibition) worked out at 17.2%. Moreover, the GTP binding, percent of control in experiment [3] was found to be 68.9%. The GTP binding signal, raw median fluorescence (lower = inhibition) (MCF (arbitrary fluorescence units)) in experiment [5] was 63.7.

As to `O=C(Nn1cc(C(=O)N2CCN(c3ccccc3F)CC2)c2ccccc2c1=O)c1cnccn1`, the call in experiment [1], in experiment [4] and in experiment [6] was inactive. Besides, the fluorescence, percent of control (lower = inhibition) in experiment [2] came to 98.6%. The same compound returned a GTP binding, percent of control in experiment [3] of 156%. In experiment [5], this compound returned a GTP binding signal, raw median fluorescence (lower = inhibition) (MCF (arbitrary fluorescence units)) of 197.

For the compound `Cc1ccc(Nc2c(F)c(F)c(F)c(F)c2C(=O)O)cc1`, the outcome in experiment [1], in experiment [4] and in experiment [6] was inactive. In addition, the fluorescence, percent of control (lower = inhibition) in experiment [2] was found to be 84.8%. This compound showed a GTP binding, percent of control in experiment [3] of 106%. The compound also had a GTP binding signal, raw median fluorescence (lower = inhibition) (MCF (arbitrary fluorescence units)) in experiment [5] of 74.

`O=C(Nc1nc(-c2ccc(S(=O)(=O)N3CCCC3)cc2)cs1)c1cccs1`: the result in experiment [1], in experiment [4] and in experiment [6] was inactive. The fluorescence, percent of control (lower = inhibition) in experiment [2] turned out to be 83.9%. Moreover, the GTP binding, percent of control in experiment [3] was 135%. The compound also returned a GTP binding signal, raw median fluorescence (lower = inhibition) (MCF (arbitrary fluorescence units)) in experiment [5] of 164.

In the case of `O=C(Oc1c(Br)cc(C(=S)N2CCOCC2)cc1Br)c1ccc(Cl)cc1`, the outcome in experiment [1], in experiment [4] and in experiment [6] was inactive. In experiment [2], the fluorescence, percent of control (lower = inhibition) stood at 29.7%. In experiment [3], the GTP binding, percent of control came to 85%. The compound further returned a GTP binding signal, raw median fluorescence (lower = inhibition) (MCF (arbitrary fluorescence units)) in experiment [5] of 217.

In the case of `Cc1cc(NCc2sc(C(=O)O)cc2C)ccc1Br`, the call in experiment [1], in experiment [4] and in experiment [6] was inactive. Moreover, the fluorescence, percent of control (lower = inhibition) in experiment [2] was 57.8%. Further, the GTP binding, percent of control in experiment [3] was 81.7%. In addition, the GTP binding signal, raw median fluorescence (lower = inhibition) (MCF (arbitrary fluorescence units)) in experiment [5] came out at 33.8.

In the case of `CC(C)c1ccc(C(=O)NC2=NCCS2)cc1`, the compound was called inactive in experiment [1], in experiment [4] and in experiment [6]. In experiment [2], the fluorescence, percent of control (lower = inhibition) is 50.5%. The compound also came in with a GTP binding, percent of control in experiment [3] of 62.6%. In experiment [5], this compound showed a GTP binding signal, raw median fluorescence (lower = inhibition) (MCF (arbitrary fluorescence units)) of 204.

Regarding `COc1ccc(CC(C)N2CCN(Cc3ccccc3)CC2)c(OC)c1` (stereo not given), the outcome in experiment [1], in experiment [4] and in experiment [6] was inactive. The fluorescence, percent of control (lower = inhibition) in experiment [2] stood at 38.1%. In experiment [3], this compound had a GTP binding, percent of control of 85.3%. The GTP binding signal, raw median fluorescence (lower = inhibition) (MCF (arbitrary fluorescence units)) in experiment [5] came to 272.
